Source: PubChem BioAssay
HT1080NT lethal = kills 2HG-producing HT-1080-NT fibrosarcoma cells. Potency, µM (top dose mostly 46.1 µM), without a hit: at the top dose activity, negative = less viability, most hits filed as cytotoxic. HT-1080-NT fibrosarcoma viability, CellTiter-Glo ATP luminescence, 48 h. hit rate 1.6% among 360,000. AID 686970;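 also: NT is the 2HG producing partner of a matched IDH1 knockdown line; potency is read from the fitted curve at half-maximal effect; 0% = DMSO-treated cells and -100% = media-only wells without cells; nearly all actives have a fitted effect of over 55% in size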
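Compounds were tested in concentration-response format on HT-1080-NT cells for 48 hours at 37 degrees C. Cell viability came from CellTiter-Glo luminescence; curves were classified by r2, response magnitude and activity.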
HT1080 IDH1KD tx = HT-1080 IDH1 knockdown cell toxicity (counter line). hit rate 2% among 360,000. Potency, µM (doses to about 46.1 µM), for inactives: top-dose activity, negative = toxicity, most hits filed as cytotoxic. HT-1080 IDH1 knockdown viability, ATP luminescence, 48 h;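 also: potency is read from the fitted curve at half-maximal effect; 0% = DMSO wells and -100% = cell-free medium wells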
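In this qHTS, HT-1080 cells depleted of IDH1 are exposed for 48 h at 37 °C to compound titrations. Toxicity is scored from CellTiter-Glo luminescence, with DMSO as full viability and medium alone as none.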
KB-V1 MDR tox = kills drug-selected multidrug resistant KB-V1 cells | KB-V1 MDR cells viability, CellTiter-Glo, 72 h | AID 1347076 | Potency, µM (series often up to 46.1 µM), actives largely listed as cytotoxic | hit rate 3.4% among 400,000; also: potency is read from the fitted curve at half-maximal effect; nearly all actives have a fitted effect of over 60% in size
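Compound-treated KB-V1 multidrug-resistant cells, 72 h, 37 degrees C; viability by CellTiter-Glo. Fitted qHTS curves give the values.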
IL1B secr inh = inhibitors of inflammasome signaling (IL-1 beta secretion) | THP-1 LPS/ATP IL-1B secretion, AlphaLISA, 16 h; stronger effect = lower value | activity change, % at 57.5 µM | hit rate 4.7% among 360,000 | AID 743279; in the data active = activity change below about -50%; inconclusive = mostly about -30% to -49%
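THP-1 cells pretreated 1 hr with compounds (up to 57.5 uM final), then stimulated with LPS (250 ng/mL final) plus ATP (1.25 mM final); secreted IL-1B measured by AlphaLISA after 16 hr, decreased signal indicating inhibition.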
KB-3-1 cytotox = KB-3-1 parental cell cytotoxicity; hit rate 1.4% among 400,000; KB-3-1 viability, CellTiter-Glo ATP luminescence, 72 h; Potency, µM (doses to about 46.1 µM), actives largely listed as cytotoxic; AID 1347075; also: potency is read from the fitted curve at half-maximal effect; nearly all actives have a fitted effect of over 60% in size
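Cells are dispensed, compounds pinned in, plates held at 37 °C for 72 h, then CellTiter-Glo is added and luminescence read after 10 minutes. Cell line: parental KB-3-1 in phenol-red-free DMEM, 10% FBS.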
An asterisk follows results filed as active; ! = not active in a repeat. Only some compounds are listed: those with a hit (about 8.8% of all), similar ones and a draw of the others. Unless noted, calls follow the shape of the dose curve; as a rule, active = well fitted curve in the direction sought with a large enough effect; inconclusive = small, poorly fitted or top-dose-only effect, or another doubt; inactive = no such curve, though single readings can be large; an effect the other way counts as inactive or inconclusive. Unless noted, % is scaled to controls: 0 for no effect and ±100 for the full control effect.

How did COc1ccc(Nc2cc(C)c3ccccc3n2)cc1 do in these assays?
HT1080NT lethal: -16%; HT1080 IDH1KD tx: -9%; KB-V1 MDR tox: inactive; IL1B secr inh: -97*; KB-3-1 cytotox: inactive

Results for CCCCCCCCn1ccc(=N)cc1 ?
HT1080NT lethal: inconclusive; HT1080 IDH1KD tx: -22%; KB-V1 MDR tox: inactive; IL1B secr inh: -10; KB-3-1 cytotox: 5.8µM*

What do the screens show for `CCOc1ccc(-n2c(SCC(=O)Nc3ccc(CC)cc3)nc3n[nH]c(C)c3c2=N)cc1`?
HT1080NT lethal: inconclusive; HT1080 IDH1KD tx: 18µM*; KB-V1 MDR tox: inactive; IL1B secr inh: -29; KB-3-1 cytotox: inconclusive

What do the screens show for `C=CCNc1nc(Nc2ccc(OC)c(OC)c2)c2sc(-c3ccccc3)cc2n1`?
HT1080NT lethal: 5.2µM*; HT1080 IDH1KD tx: 5.8µM*; KB-V1 MDR tox: inconclusive; IL1B secr inh: -108*; KB-3-1 cytotox: 2.1µM*

What do the screens show for `CC(C)c1cc(NC(=O)c2ccccc2)cc(C(C)C)c1O`?
HT1080NT lethal: 0%; HT1080 IDH1KD tx: -5%; KB-V1 MDR tox: inconclusive; IL1B secr inh: -57*; KB-3-1 cytotox: inconclusive

How did COc1ccc(-n2c(-c3ccccc3)cc3c2CCCC3=O)cc1 do in these assays?
HT1080NT lethal: -12%; HT1080 IDH1KD tx: -10%; KB-V1 MDR tox: 12µM*; IL1B secr inh: 26; KB-3-1 cytotox: inconclusive

What do the screens show for `CCOc1ccc2c(c1)nc(SCC(=O)c1ccc(Br)s1)n2C`?
HT1080NT lethal: inconclusive; HT1080 IDH1KD tx: inconclusive; KB-V1 MDR tox: 18µM*; IL1B secr inh: -1; KB-3-1 cytotox: inconclusive

How did CC(C)(C)C1CCc2onc(C(=O)NC3CCCC3)c2C1 (stereo not drawn) do in these assays?
HT1080NT lethal: inconclusive; HT1080 IDH1KD tx: -8%; KB-V1 MDR tox: 16µM*; IL1B secr inh: -9; KB-3-1 cytotox: inconclusive

How did O=C(c1ccc(Cl)c(S(=O)(=O)N2CCOCC2)c1)N1CCc2ccccc2C1 do in these assays?
HT1080NT lethal: 0%; HT1080 IDH1KD tx: -13%; KB-V1 MDR tox: 3.7µM*; IL1B secr inh: -64*; KB-3-1 cytotox: 21µM*

Results for CC(C)c1ccc(NC(=O)CSC2=Nc3ccccc3C3=NC(CC(=O)NC4CCCCC4)C(=O)N23)cc1 (stereo not drawn) ?
KB-V1 MDR tox: inactive; KB-3-1 cytotox: inactive

What do the screens show for `COc1ccccc1N1CCN(Cc2cc(=O)c(OCC#N)co2)CC1`?
HT1080NT lethal: 6%; HT1080 IDH1KD tx: 1%; KB-V1 MDR tox: inactive; IL1B secr inh: 0; KB-3-1 cytotox: inactive

What do the screens show for `COc1cccc(Nc2nc(C(C)N)cs2)n1` (stereo not drawn)?
HT1080NT lethal: inconclusive; HT1080 IDH1KD tx: -8%; KB-V1 MDR tox: inactive; IL1B secr inh: -18; KB-3-1 cytotox: inactive

How did O=C1c2cccc3cc([N+](=O)[O-])cc(c23)C(=O)N1CCN1CCCC1 do in these assays?
HT1080NT lethal: inconclusive; HT1080 IDH1KD tx: 2.3µM*; KB-V1 MDR tox: inconclusive; IL1B secr inh: -98*; KB-3-1 cytotox: inconclusive

How did COC(=O)[C@]12CCCCC=C1N(CCC1=CCCCC1)C(=O)[C@H](CC(=O)N1CCN(C(=O)C3CC3)CC1)C2 do in these assays?
HT1080NT lethal: 6%; HT1080 IDH1KD tx: -5%; KB-V1 MDR tox: inactive; IL1B secr inh: -4; KB-3-1 cytotox: inactive

Results for CCS(=O)(=O)Nc1cccc(C2=NN(C(=O)c3ccco3)C(c3ccco3)C2)c1 (stereo not drawn) ?
HT1080NT lethal: inconclusive; HT1080 IDH1KD tx: inconclusive; KB-V1 MDR tox: inactive; IL1B secr inh: -22; KB-3-1 cytotox: 8.2µM*

What do the screens show for `CC(CC(c1ccccc1)N1CCc2ccccc2C1)=NO` (stereo not drawn)?
HT1080NT lethal: -12%; HT1080 IDH1KD tx: -6%; KB-V1 MDR tox: inactive; IL1B secr inh: 6; KB-3-1 cytotox: inactive

What do the screens show for `CCOC(=O)c1cnc2c(ccc3ccccc32)c1Nc1cccc(C(F)(F)F)c1`?
KB-V1 MDR tox: inactive; KB-3-1 cytotox: inactive

How did Clc1ccsc1-c1csc(-c2cccnc2)n1 do in these assays?
HT1080NT lethal: inconclusive; HT1080 IDH1KD tx: inconclusive; KB-V1 MDR tox: inconclusive; IL1B secr inh: 13; KB-3-1 cytotox: 21µM*

What do the screens show for `O=C(NCCc1ccc(F)cc1)C(=O)NCC(c1cccs1)S(=O)(=O)c1ccccc1` (stereo not drawn)?
KB-V1 MDR tox: inactive; KB-3-1 cytotox: inactive

What do the screens show for `Cc1cc(C)c(S(=O)(=O)N2CCCOC2CNC(=O)C(=O)NCc2ccncc2)c(C)c1` (stereo not drawn)?
HT1080NT lethal: 14%; HT1080 IDH1KD tx: 12%; KB-V1 MDR tox: inconclusive; IL1B secr inh: -9; KB-3-1 cytotox: inactive

Results for Cn1c(N2CCN(S(=O)(=O)c3ccc(Cl)cc3)CC2)nc2ccccc21 ?
HT1080NT lethal: -2%; HT1080 IDH1KD tx: 9%; KB-V1 MDR tox: 16µM*; IL1B secr inh: 7; KB-3-1 cytotox: inactive

Results for COc1ccccc1N(CC(O)CN(c1ccccc1)S(C)(=O)=O)S(=O)(=O)c1ccccc1 (stereo not drawn) ?
HT1080NT lethal: 13%; HT1080 IDH1KD tx: 10%; KB-V1 MDR tox: inactive; IL1B secr inh: -13; KB-3-1 cytotox: inactive

Results for COc1ccc(C2c3c(ncn(CCN4CCOCC4)c3=N)Oc3ccc4ccccc4c32)cc1 (stereo not drawn) ?
HT1080NT lethal: -12%; HT1080 IDH1KD tx: -13%; KB-V1 MDR tox: 15µM*!; IL1B secr inh: inconclusive; KB-3-1 cytotox: inconclusive

What do the screens show for `CSC1=N/C(=C\c2cccnc2)C(=O)N1c1ccccc1`?
HT1080NT lethal: 10%; HT1080 IDH1KD tx: 27%; KB-V1 MDR tox: inactive; IL1B secr inh: 32; KB-3-1 cytotox: inactive

How did COc1ccc(CNCCC2(Cc3ccccc3)CC(C)N(C)CC2C)cc1OC (stereo not drawn) do in these assays?
HT1080NT lethal: -26%; HT1080 IDH1KD tx: inconclusive; KB-V1 MDR tox: inactive; IL1B secr inh: -61*; KB-3-1 cytotox: inactive

What do the screens show for `CC(=O)c1sc2c(c1C)c(=O)n(-c1ccc(Cl)cc1)c(=O)n2Cc1cc(=O)n2cc(Cl)ccc2n1`?
KB-V1 MDR tox: inactive; KB-3-1 cytotox: inactive

Results for CCC1CSC(Nc2ccc(C(=O)/C=C/c3ccc(Oc4ccccc4)cc3)cc2)=N1 (stereo not drawn) ?
HT1080NT lethal: 0%; HT1080 IDH1KD tx: -15%; KB-V1 MDR tox: 18µM*; IL1B secr inh: inconclusive; KB-3-1 cytotox: inconclusive

What do the screens show for `COc1ccc2nc(NC(=O)CSc3n[nH]c(N)n3)sc2c1`?
HT1080NT lethal: -4%; HT1080 IDH1KD tx: -8%; KB-V1 MDR tox: inactive; IL1B secr inh: 10; KB-3-1 cytotox: inactive

How did COc1ccc(N2Cc3ccc(OC)c(OC)c3C2=O)cc1 do in these assays?
HT1080NT lethal: 2%; HT1080 IDH1KD tx: -12%; KB-V1 MDR tox: inactive; IL1B secr inh: -13; KB-3-1 cytotox: inactive

What do the screens show for `COC(=O)C1CCN(C(=O)CSc2nc3ccc(OC)cc3[nH]2)CC1`?
HT1080NT lethal: 9%; HT1080 IDH1KD tx: 12%; KB-V1 MDR tox: inactive; IL1B secr inh: -64*; KB-3-1 cytotox: inactive

Results for COc1cccc(NC(=S)N2CCCN(Cc3ccc(F)cc3)C2)c1 ?
HT1080NT lethal: 0%; HT1080 IDH1KD tx: inconclusive; KB-V1 MDR tox: inactive; IL1B secr inh: -13; KB-3-1 cytotox: inactive
